Results published in PubChem BioAssay (NCATS).
Records with an inconclusive call do not appear. The source made the active and inactive calls. Calls follow the shape of the dose curve; as a rule, active = well fitted curve in the direction sought with a large enough effect; inconclusive = small, poorly fitted or top-dose-only effect, or another doubt; inactive = no such curve, though single readings can be large; an effect the other way counts as inactive or inconclusive.

Experiments:
[1] = Cellular Toxicity (caspase-3) N2a (AID 665);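 also: compound exposure lasted 16 h at 37 °C before readout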
Procedure, shortened: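 Luminescent Caspase-Glo 3/7 readout in N2a mouse neuroblastoma cells after 16 h compound exposure at 37 °C. Signal scaled to DMSO (basal) and 10 uM staurosporine (100%). Concentration-response fitted with Hill equation for AC50.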

[2] = Cellular Toxicity (caspase-3) NIH 3T3 (AID 666)
Procedure, shortened: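 NIH 3T3, 1000 cells/well, 5 hr settle then 16 hr compound at 37°C; Caspase-Glo 3/7, 20 min RT, luminescence. DMSO = basal, 100 uM tamoxifen = 100%. Hill-equation AC50, qHTS.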

[3] = Cellular Toxicity (caspase-3) Renal Proximal Tubule (AID 667);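 also: cells exposed to compound for 16 hours at 37 °C before detection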
Procedure, shortened: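 Primary rat proximal tubule cells, 1000/well, 5 h plating at 37 °C, then compound 16 h at 37 °C. Caspase-Glo 3/7 reagent, 1 h RT, luminescence. Normalized to DMSO (basal) and 10 uM staurosporine (100%); Hill-fit AC50.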

[4] = target: Cytochrome P450 3A4 (Homo sapiens) (UniProt P08684); experiment: qHTS Assay for Inhibitors and Substrates of Cytochrome P450 3A4 (AID 884); also: series mostly up to about 57 µM; nearly all actives have a fitted effect of over 50% in size
Cytochrome P450 3A4 (Homo sapiens), sequence (P08684 whole entry, looked up): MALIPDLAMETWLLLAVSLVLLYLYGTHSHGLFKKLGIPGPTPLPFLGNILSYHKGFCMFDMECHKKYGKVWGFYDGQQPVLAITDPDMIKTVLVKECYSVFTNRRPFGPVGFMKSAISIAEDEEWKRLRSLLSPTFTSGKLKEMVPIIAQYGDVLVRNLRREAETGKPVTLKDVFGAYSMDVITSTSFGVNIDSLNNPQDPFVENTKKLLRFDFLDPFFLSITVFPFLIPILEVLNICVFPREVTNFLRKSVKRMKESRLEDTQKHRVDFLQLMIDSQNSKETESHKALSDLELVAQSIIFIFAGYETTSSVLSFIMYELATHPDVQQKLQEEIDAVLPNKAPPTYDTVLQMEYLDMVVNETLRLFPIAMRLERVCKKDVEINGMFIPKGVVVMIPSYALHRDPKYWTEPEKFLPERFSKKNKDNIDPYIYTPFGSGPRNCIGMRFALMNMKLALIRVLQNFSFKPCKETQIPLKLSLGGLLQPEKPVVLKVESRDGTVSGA
Procedure, shortened: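 Luminescent readout of luciferin produced by CYP3A4 (20 nM) dealkylation of Luciferin-PPXE, 25 uM (its KM). NADPH-driven reaction ran 60 min at RT after 10 min compound preincubation; data scaled to 57 uM ketoconazole as 100% inhibition.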

[5] = MultiTox-Fluor Cytotoxicity Assay - LYMP1-001 - Dead Cells (AID 946)
Procedure, shortened: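 Seed 2500 LYMP1-001 cells/well, incubate 5 hr at 37 C; add compound, 16 hr at 37 C; add MultiTox-Fluor reagent, 60 min RT; read dead-cell fluorescence Ex/Em=485/520. Normalize to DMSO and 15 uM tetraoctylammonium bromide.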

[6] = MultiTox-Fluor Cytotoxicity Assay - LYMP1-001 - Live Cells (AID 947)
[7] = Cell Viability - LYMP1-002 - Assay at 16 hr (AID 948)
Procedure, shortened: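 Human lymphoblastoid cells (LYMP1-002), 2500/well, were preincubated 5 hr at 37 C, then exposed to compounds for 16 hr at 37 C in complete medium. Cellular ATP was read by CellTiter-Glo luminescence after 30 min at room temperature; AC50 from Hill fits.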

[8] = MultiTox-Fluor Cytotoxicity Assay - LYMP1-002 - Live Cells (AID 955)
Procedure, shortened: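 LYMP1-002 lymphoblastoid cells; 2500 cells/well; 16 hr compound exposure, 37 C; MultiTox-Fluor reagent 60 min RT; live-cell fluorescence Ex/Em=405/510; qHTS concentration-response, Hill-equation AC50; tetraoctylammonium bromide positive control.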

[9] = MultiTox-Fluor Cytotoxicity Assay - LYMP1-002 - Dead Cells (AID 960); also: nearly all actives have a fitted effect of over 60% in size
Procedure, shortened: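 Readout: fluorescence at 485/520 from cell-impermeant bis-AAF-R110 cleaved by proteases leaking from damaged cells. LYMP1-002 lymphoblastoid line, 16 hr compound treatment at 37 C, concentration-response in qHTS format; Hill-equation AC50 values.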

[10] = MultiTox-Fluor Cytotoxicity Assay - LYMP1-003 - Dead Cells (AID 961); also: nearly all actives have a fitted effect of over 70% in size
Procedure, shortened: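 LYMP1-003 lymphoblastoid, 2500 cells/well, 5 hr settle then 16 hr cpd at 37 C; MultiTox-Fluor reagent 60 min RT; Ex/Em 485/520 dead-cell signal; norm. DMSO = 0%, 15 uM tetraoctylammonium bromide = 100%; Hill AC50.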

[11] = MultiTox-Fluor Cytotoxicity Assay - LYMP1-003 - Live Cells (AID 962);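 also: cytotoxic hits lower the live-cell protease signal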
Procedure, shortened: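 Readout: live-cell fluorescence (Ex/Em=405/510) from GF-AFC cleavage after 60 min MultiTox-Fluor reagent at room temperature. Lymphoblastoid LYMP1-003 cells, 16 hr compound treatment, 37 C. Concentration-response fitted to standard Hill equation for AC50.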

[12] = Cell Viability - LYMP1-003 - Assay at 24 hr (AID 963)
Procedure, shortened: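 CellTiter-Glo luminescence (intracellular ATP) read after 24 hr, 37 C compound exposure of 2500 LYMP1-003 human lymphoblastoid cells/well in complete medium; qHTS concentration series; AC50 via standard Hill equation.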

[13] = Cell Viability - LYMP1-003 - Assay at 40 hr (AID 964); also: series mostly up to about 92 µM; nearly all actives have a fitted effect of over 60% in size
Procedure, shortened: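 LYMP1-003 lymphoblastoid cells, 2500/well; 5 hr preincubation, 40 hr compound exposure, 37 C; CellTiter-Glo 30 min RT; luminescence; Hill-fit AC50. Positive control tetraoctylammonium bromide.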

[14] = Cell Viability - LYMP2-003 (AID 965);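 also: cells exposed to compounds for 24 h before reading; nearly all actives have a fitted effect of over 50% in size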
Procedure, shortened: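 Human lymphoblastoid cells (2500/well) were pre-incubated 5 hr at 37 C, then exposed to compounds over a concentration range for 24 hr at 37 C. Intracellular ATP was read by CellTiter-Glo luminescence; AC50 came from Hill-equation fits.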

[15] = Cell Viability - LYMP2-004 (AID 966); also: nearly all actives have a fitted effect of over 65% in size
Procedure, shortened: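 Luminescent ATP read-out (CellTiter-Glo, 30 min RT) after 24 hr compound exposure at 37 C; 2500 lymphoblastoid cells/well, complete medium. Decrease in ATP = cytotoxicity; AC50 from standard Hill model.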

[16] = Cell Viability - LYMP2-005 (AID 967); also: series mostly up to about 92 µM
Procedure, shortened: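 CellTiter-Glo luminescence (cellular ATP) read-out; LYMP2-005 lymphoblastoid cells, 2500/well, 5 h pre-incubation, then 24 h compound exposure at 37 C in complete medium. Tetraoctylammonium bromide positive control; AC50 by standard Hill fit.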

[17] = Cell Viability - LYMP2-009 (AID 968); also: series mostly up to about 92 µM; nearly all actives have a fitted effect of over 55% in size
[18] = Cell Viability - LYMP2-011 (AID 969); also: nearly all actives have a fitted effect of over 60% in size
Procedure, shortened: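 Luminescent ATP read-out (CellTiter-Glo, 30 min RT) after 24 hr compound exposure at 37 C in human lymphoblastoid cells, 2500 cells/well. Decreasing ATP indicates cytotoxicity; AC50 from standard Hill fit.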

[19] = Cell Viability - LYMP2-013 (AID 970); also: series mostly up to about 92 µM; nearly all actives have a fitted effect of over 55% in size
Procedure, shortened: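 CellTiter-Glo luminescence (cellular ATP) read after 30 min at RT. Cells: human lymphoblastoid line, 2500/well, 24 hr compound exposure at 37 C. Tetraoctylammonium bromide positive control; AC50 via standard Hill fit of qHTS titrations.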

[20] = Cell Viability - LYMP2-017 (AID 972); also: series mostly up to about 92 µM; nearly all actives have a fitted effect of over 55% in size
Procedure, shortened: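 Luminescent ATP read-out (CellTiter-Glo, 30 min RT) reports viable cell number. Cells: human lymphoblastoid line, 2500 per well, 5 hr preincubation, 24 hr compound exposure at 37 C. AC50 is derived from qHTS concentration-response data using the standard Hill model.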

[21] = Cell Viability - LYMP2-019 (AID 973); also: nearly all actives have a fitted effect of over 55% in size
Procedure, shortened: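 qHTS, 1536-well; 2500 cells/well; 5 hr pre-incubation, 24 hr compound exposure, 37 C; CellTiter-Glo added, 30 min RT; luminescence read; AC50 via standard Hill equation.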

[22] = Cell Viability - LYMP2-021 (AID 974)
Procedure, shortened: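 ATP luminescence (CellTiter-Glo, 30 min RT) after 24 h compound exposure at 37 C; 2500 human lymphoblastoid cells/well, 5 h settle beforehand. Cytotoxicity = concentration-dependent ATP drop, AC50 by Hill fit.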

[23] = Cell Viability - LYMP2-023 (AID 975)
Procedure, shortened: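 CellTiter-Glo luminescence after 30 min at room temperature; decrease in intracellular ATP reflects toxicity. Cells: human lymphoblastoid line, 2500/well, 24 hr compound exposure at 37 C. AC50 fitted to standard Hill equation from concentration-response.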

Measured: Potency

CCOc1cc(C=O)ccc1O
inactive: [1] | [2] | [3] | [4] | [5] | [6] | [7] | [8] | [9] | [10] | [11] | [12] | [13] | [14] | [15] | [16] | [17] | [18] | [19] | [20] | [21] | [22] | [23]
